Experimental data published in PubChem BioAssay AID1508625 (Wald Lab, School of Medicine, Case Western Reserve …, 2021).

Test: small molecules boosting NK-mediated OVCAR3 lysis – imaging, primary NK cells, calcein-AM imaging, primary screen (AID 1508625);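 also: compound given to NK cells 16 h before adding targets at 1.5 to 1 ratio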;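 as to z-score: more negative robust z means stronger NK killing of tumor cells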
Settings: OVCAR3 lysis by primary NK cells, at 5 µM; z-score: measured here: robust Z-score, single-point normalisation

SMILES	corrected activity, negative = more killing	z-score
COc1ccc(OC)c(NC(=O)CSc2nc3c([nH]c4ccccc43)c(=O)n2C)c1	-8.66%	-2.15
CC1=NN(C(=O)C(C)C)C(O)(c2ccccc2)C1 (stereo not given)	-7.14%	-3.83
CCCCNC(=O)c1c[nH]c2ccc(S(=O)(=O)Nc3cccc(SC)c3)cc2c1=O	-1.92%	-0.471
CCOC(=O)Cn1nc(-c2ccc(C)cc2)ccc1=O	-0.853%	-0.23
O=C(Oc1ccccc1C(=S)N1CCOCC1)c1ccc(Br)cc1	-4.68%	-1.45
Cc1ccc(NC(=O)CSc2nc3c(cc2C#N)CCCCC3)cc1	2.66%	0.825
COc1ccc(Cl)cc1NC(=O)c1cnn2c(C(F)(F)F)cc(-c3ccc(C)cc3)nc12	-0.972%	-0.309
Oc1cccc(CN2CCN3CCCC3C2C2CCCCC2)c1 (stereo not given)	-0.454%	-0.198
CCOC(=O)c1cnc(SCc2ccccc2Cl)nc1N	-1.75%	-0.473
Cc1ccc(-c2coc3c(C)c4oc(=O)c5c(c4cc23)CCC5)cc1	-5.02%	-1.5
CCOC(=O)C(Cc1ccccc1)C(=O)N(C1CCCCC1)C1CCCCC1 (stereo not given)	-3.39%	-1.82
O=C(c1ccc2c(=O)n(-c3ccc(F)cc3)c(=S)[nH]c2c1)N1CCc2ccccc2C1	-0.906%	-0.288
O=C(NCC1CCCO1)Nc1cccc(Cl)c1 (stereo not given)	1.53%	0.544
CCOc1cccc(C=NN2CCN(Cc3ccccc3)CC2)c1O	-2.77%	-1.21
COc1ccc(N2CCN(C(=O)c3ccc4ccccc4n3)CC2)cc1	-1.53%	-0.85
CCc1noc(C)c1C(=O)N1CC(C)OC(C)C1 (stereo not given)	-2.62%	-1.08
CCCCNCC(=O)Nc1ccc(Br)cc1	-5.05%	-1.88
COc1ccc(NC(=O)C(N)=O)cc1	-3.82%	-1.62
CCc1ccccc1N1C(=O)C2C(c3ccc(Br)cc3)OC3(C(=O)c4ccccc4C3=O)C2C1=O (stereo not given)	0.455%	0.141
Cc1c(C(=O)O)oc2ccc(S(=O)(=O)N3CCOCC3)cc12	-2.57%	-0.692
Nc1nc(OCC(F)(F)F)cc(OCC(F)(F)F)n1	-6.92%	-1.46
COc1ccc(Cc2nc3c4c5c(sc4ncn3n2)C(C)(C)NC(C)(C)C5)cc1OC	-2.36%	-1.03
Cc1ccc(C(=O)Nc2cccc3c2C(=O)c2ccccc2C3=O)o1	-2.82%	-1.16

SMILES	corrected activity, negative = more killing	z-score
O=C1C2C(c3ccc([N+](=O)[O-])cc3)OC3(C(=O)c4ccccc4C3=O)C2C(=O)N1c1ccc(Cl)cc1 (stereo not given)	-3.68%	-1.14
COc1ccc(CNCC2OCCc3ccccc32)cc1OC (stereo not given)	-5.1%	-1.95
CCC(Oc1ccccc1)C(=O)N1CCC(C(N)=O)CC1 (stereo not given)	-2.95%	-1.64
CCc1ccccc1-n1cnc2cc(C(=O)NCc3ccc(C)cc3)ccc21	-4.47%	-1.2
c1nc(N2CCCCCC2)c2[nH]cnc2n1	-0.464%	-0.115
Cc1sc(NC(=O)C2c3ccccc3Oc3ccccc32)c(C(N)=O)c1C	-5.26%	-2.16
CC(C)(C)c1ccc(-c2nc3cc(NC(=O)Cc4ccccc4)ccc3o2)cc1	-3%	-1.06
Cc1ccc(NC(=O)CSc2ccc(Nc3ccc(C)cc3)nn2)cc1	-2.33%	-0.695
CCC(CC)NC(=O)c1cccc(OC)c1OC	-0.109%	-0.0486
CON1C(=O)C(C)(C)N(OC)C(=O)C1(C)C	2.31%	0.733
CC(=O)c1c(C(C)=O)c(C)n(-c2ccc(Cl)c(N)c2)c1C	-6.08%	-2.26
O=C1C(=O)N(CCO)C(c2ccc(Br)cc2)C1=C(O)c1ccccc1 (stereo not given)	-2.24%	-0.856
O=C(COc1ccccc1F)N1CCc2ccccc2C1	-4.1%	-1.68
CCC(=O)Nc1ccccc1C(=O)C(=O)Nc1ccccc1	-1%	-0.557
Cc1ccccc1-c1n[nH]c(=S)o1	-4.65%	-1.65
Cc1cc(Br)ccc1NC(=O)Cn1cnc2sc(C)c(S(=O)(=O)N3CCN(C)CC3)c2c1=O	-7.06%	-1.76
O=C(CC1Sc2ccccc2NC1=O)Nc1ccc2c(c1)OCO2 (stereo not given)	-2.14%	-0.818
NC(=O)CN1CCOCCN(CC(N)=O)CCOCC1	-12.6%	-2.65
COc1ccc(C(=O)Nc2ccc(-c3nc4cc(C)cc(C)c4o3)cc2)cc1OC	2.2%	0.681
N#Cc1c(NC(=O)c2ccc(Cl)c(S(=O)(=O)N3CCOCC3)c2)sc2c1CCCC2	-5.49%	-1.95
COc1ccc(S(=O)(=O)NCCc2ccccc2)c2ccccc12	-3.37%	-1.46
O=CN1CCN(c2nc3ccccc3nc2C(F)(F)F)CC1	-2.49%	-1.02
